ALDH1A1 inh: ALDH1A1 (human) enzyme inhibition | P00352 | Purified ALDH1A1, NADH fluorescence, propionaldehyde substrate | Potency, µM (highest dose often 75.3 µM), for inactives: at the highest dose activity, negative = inhibition, actives largely listed as inhibitors | 220,000 tested, 7.3% active | AID 1030;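 note: potency is the fitted concentration of half-maximal effect; plate controls were no enzyme wells and a reference inhibitor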
Target sequence (P00352 whole entry, looked up): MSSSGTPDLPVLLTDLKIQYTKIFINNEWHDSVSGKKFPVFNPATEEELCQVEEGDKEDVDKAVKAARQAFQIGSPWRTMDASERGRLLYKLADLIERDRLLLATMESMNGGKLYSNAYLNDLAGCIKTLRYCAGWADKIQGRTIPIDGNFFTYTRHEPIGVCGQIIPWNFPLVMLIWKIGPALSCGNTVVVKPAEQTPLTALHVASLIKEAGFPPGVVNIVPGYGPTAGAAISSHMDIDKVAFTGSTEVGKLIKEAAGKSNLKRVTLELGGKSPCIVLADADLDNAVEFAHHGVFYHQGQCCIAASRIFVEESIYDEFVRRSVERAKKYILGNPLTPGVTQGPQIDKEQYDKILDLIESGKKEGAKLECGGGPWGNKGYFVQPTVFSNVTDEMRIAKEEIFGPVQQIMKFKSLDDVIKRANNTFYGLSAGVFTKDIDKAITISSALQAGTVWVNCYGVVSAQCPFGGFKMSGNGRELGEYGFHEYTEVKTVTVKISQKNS
IMPase Li inh: membrane-permeable IMPase blocker, potentiated with lithium; CHO-M1 cells, IP1 TR-FRET (IP-One), carbachol + lithium; Potency, µM (doses to about 59.4 µM), for inactives: at the top dose activity, negative = IMPase inhibition, most hits filed as inhibitors; 210,000 tested, 0.35% active; active = well fitted inhibition curve with a large enough effect; inconclusive = small, poorly fitted or top-dose-only effect; inactive = no such curve, though single readings can be large or run the other way;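 note: IP1 builds up when IMPase is blocked and the TR-FRET signal falls; potency is the fitted concentration of half-maximal effect; plate controls were basal vehicle for no effect and high inhibitor control for full effect; nearly all actives have a fitted effect of over 50% in size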
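CHO cells stably expressing M1 receptor (2000/well, cultured 16–30 h) treated 30 min at 37C with compound plus low lithium. Cytosolic IP1 by TR-FRET (665/620 ratio and 620 channel) after 10 min lysis; AC50 by Hill fit.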
PNC assembly inh: blocks assembly of the perinucleolar compartment; PC3M PTB-GFP, PNC prevalence imaging, 16 h; hits give low values; activity change (PNC), negative = inhibition, % at 10 µM; 140,000 tested, 3.1% active; AID 2417;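 active = readout at or below -70, meaning at least 70% loss of cells showing the perinucleolar compartment, a nuclear body marking cancer cells; inconclusive = readout between -30 and a set limit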;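 note: plate controls were DMSO wells for no effect and camptothecin positive control wells for full effect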
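PC3M cells stably expressing PTB-GFP, 750–1000 cells/well, treated 16 h at 37 °C with compound (23 nl of library stock), in duplicate. After paraformaldehyde fixation and Hoechst stain, imaged at 20x; PNC prevalence scored by image analysis.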
HPGD inh: blocks human HPGD enzyme activity; P15428; purified HPGD, NADH fluorescence kinetic, PGE2 substrate; Potency, µM, for inactives: at the top dose activity change, negative = inhibition, hits mostly inhibitors; 150,000 tested, 4.3% active; AID 894; note: potency is the fitted concentration of half-maximal effect
Target sequence (P15428 whole entry, looked up): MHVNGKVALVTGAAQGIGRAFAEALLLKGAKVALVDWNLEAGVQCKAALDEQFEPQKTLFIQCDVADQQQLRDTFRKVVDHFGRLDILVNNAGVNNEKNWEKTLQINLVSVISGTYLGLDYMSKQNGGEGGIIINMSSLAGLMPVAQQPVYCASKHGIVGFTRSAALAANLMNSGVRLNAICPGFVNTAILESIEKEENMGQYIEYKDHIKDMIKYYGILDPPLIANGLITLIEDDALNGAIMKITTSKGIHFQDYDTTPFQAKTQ
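20 nM HPGD preincubated 15 min at room temperature with compound in 50 mM Tris-HCl pH 8, 0.01% Tween 20. Started with 1 mM NAD+ and 30 uM prostaglandin E2; NADH fluorescence (360/450 nm) read 5 times over 30-s intervals, last minus first.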
IMPase cell inh: membrane-permeable compound that blocks inositol monophosphatase. P97697. CHO-M1 cells, IP1 accumulation, HTRF TR-FRET ratio. inhibition (IP1 accumulation), % at 46.1 µM. 120,000 tested, under 10 active. AID 901; active = well fitted curve in the direction sought with a large enough effect in the signal ratio, not every such curve was filed as active; inconclusive = small, poorly fitted or top-dose-only effect, or a change in a side signal; inactive = no such curve, though single readings can be large or run the other way; the % refers to the signal ratio;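 note: cells stimulated with carbachol in lithium chloride buffer; plate controls were DMSO basal wells for no effect and reference inhibitor wells for full effect; higher means more IMPase inhibition seen as more IP1 and lower FRET ratio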
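In this qHTS, compounds (final up to 46 uM) act on CHO-M1 cells that are then activated through the M1 receptor with carbachol, in pH 7.4 buffer containing 50 mM LiCl, for 30 min. IP1 accumulation is quantified by the IP-One immunoassay.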
Active calls of the source: *; ? = inconclusive; . = not tested or not shown; [ ] = remark or other dose. Only some compounds are listed: those with a hit (about 11% of all), similar ones and a draw of the others. Unless noted, calls come from the whole dose curve; as a rule, active = well fitted inhibition curve with a large enough effect (not every such curve was filed as active); inconclusive = small, poorly fitted or top-dose-only effect, or another doubt; inactive = no such curve, though single readings can be large or run the other way. Unless noted, % is set by controls: 0 for no effect and ±100 for the full control effect.

SMILES | ALDH1A1 inh | IMPase Li inh | PNC assembly inh | HPGD inh | IMPase cell inh
COc1ccccc1NC(=O)/C=C\C(=O)O | 0% | -3% | . | . | .
CC(=O)Nc1ccc(NC(=O)c2ccc(NS(=O)(=O)c3cc(C(C)(C)C)cc(C)c3C)cc2)cc1 | -4% | -5% | -89* | -22% | .
O=[N+]([O-])c1ccc(NCCCNS(=O)(=O)c2ccccc2)cc1 | 18µM* | 13% | . | . | .
Cc1ccccc1CNC(=O)c1ccccc1 | ? | 21%[38.3 µM] | ? | 16µM* | -9
CCc1cccc2c(C(=O)COC(=O)c3ccc([N+](=O)[O-])s3)c[nH]c12 | 13µM* | 5% | 7 | -12% | .
NC(=O)c1ccc(N2CCN(c3ccc(O)cc3)CC2)c([N+](=O)[O-])c1 | 16µM* | 5% | . | . | .
COc1ccc(/C=N/NC(=S)Nc2cccc(C(=O)O)c2)cc1OC | -1% | 2% | -8 | -29% | -2
N[C@H](C(=O)O)[C@@H](O)c1cnc[nH]1 | -3%[13.5 µM] | 1% | . | -4% | .
Cc1noc(C)c1C(=O)N1CCC2(CC1)CN(c1ccccn1)C2 | ? | 0% | . | ? | .
CCc1ccc(OCC(=O)N(Cc2ccc(C(C)C)cc2)C2CCS(=O)(=O)C2)cc1 (configuration not stated) | . | . | . | . | 2
CSC1=N/C(=C\c2ccc(Br)o2)C(=O)S1 | ? | 1%[38.3 µM] | -9 | -11% | 0
Cc1cc(C)c(S(=O)(=O)N(C)CC(=O)N2CCCCC2)c(C)c1 | -14% | 6%[38.3 µM] | -16 | ? | ?
COc1ccc(CNC(=O)C2COc3ccccc3O2)cc1 (configuration not stated) | -3% | 16% | -100* | 14µM* | -1
COC(=O)c1c(NC(=O)CCCOc2cccc(C)c2)sc2c1C(C(=O)OC)CC2 (configuration not stated) | . | . | . | . | 2
Cc1nnc(SCC(=O)NCc2ccco2)n1-c1ccc(F)cc1 | 25µM* | 1% | ? | -8% | 12
CCOC(=O)c1cc(-c2ccccc2)sc1NC(=O)c1ccc(OC)cc1 | ? | 1%[38.3 µM] | 54 | 3.5µM* | -1
O=C(COC(=O)c1ccc(Br)o1)Nc1ncc(Cl)cc1Cl | 19µM* | -9% | . | . | .
N#CCCN(Cc1cccnc1)C(=O)c1sc2cc(F)ccc2c1Cl | -3% | -14% | -6 | 7.1µM* | .
CCN1C(=O)c2cccc3c(S(=O)(=O)NCCCN4CCOCC4)ccc1c23 | ? | -6%[38.3 µM] | ? | -20% | -2
CC1CCCCN1S(=O)(=O)c1ccc(S(=O)(=O)N(Cc2ccccc2)Cc2ccco2)cc1 (configuration not stated) | 7.1µM* | 15% | -100* | -11% | -8
O=C(CCCc1nc2ccccc2s1)NCc1ccccc1 | 10% | -2% | -9 | 14µM* | .
CCCc1nc2oc(C(=O)c3ccccc3)c(N)c2c2c1COC(C)(C)C2 | 10µM* | 0%[38.3 µM] | ? | -16% | 7
CCOCC(=O)Nc1ccc(C)c(Cl)c1 | 25µM* | 18%[38.3 µM] | 7 | 16µM* | 3
COc1ccc(C(=O)N2CCC3(CCCN(Cc4ccccc4OC)C3)CC2)cc1 | 1% | 19% | . | -3% | .
COCc1cc(C)nc(SCC(=O)Nc2ccccc2C)c1C#N | 2% | -7%[38.3 µM] | 17 | -19% | -13
SMILES | ALDH1A1 inh | IMPase Li inh | PNC assembly inh | HPGD inh | IMPase cell inh
CCSc1ccccc1C(=O)NCc1ccc2c(c1)OCO2 | ? | -2%[38.3 µM] | ? | 1.4µM* | 4
CCOc1ccc(NC(=O)CN2C(=O)C3CC=CCC3C2=O)cc1 (configuration not stated) | 5% | 3%[38.3 µM] | -4 | -10% | 4
O=C(CCSCc1ccccc1Cl)NC1CCCC1 | 3% | 3% | -14 | 11µM* | 0
Cc1c(C)c2cc(Cl)c(OCc3nn[nH]n3)cc2oc1=O | ? | . | -122* | . | -4
CCOC(=O)/C=C/CCC/C=C/C(=O)c1ccccc1 | -10% | 7% | . | -14% | .
c1ccc2c(c1)[nH]c1c(N3CCCC3)ncnc12 | 2% | 48%[38.3 µM] | 45 | -8% | 12
O=C1C2C3C=CC(C3)C2C(=O)N1c1ccccc1 (configuration not stated) | -1% | 14%[38.3 µM] | -15 | -14% | -6
O=C(Nc1ccon1)c1cc2c(s1)CCCCCC2 | ? | 20%[38.3 µM] | 15 | -21% | 3
N#Cc1c(-c2ccc(C(F)(F)F)cc2)cc(-c2ccccc2)[nH]c1=S | ? | -3% | -99* | -10% | .
COc1ccc(-c2nnc(SCC3CCCO3)n2C)cc1 (configuration not stated) | ? | 5% | . | . | .
CSc1cccc(NC(=O)C2CCN(C(=O)c3ccccc3C)CC2)c1 | 5% | 3% | -10 | -4% | .
O=C(O)C1C2C=CC(C2)C1C(=O)Nc1ccc(C(=O)N2CCCCC2)cc1 (configuration not stated) | ? | 15%[38.3 µM] | 8 | 1.3µM* | -4[1.84 µM]
CCCCCCN(C(=O)CCCCCN1C(=O)NC(c2ccc(-c3ccccc3)cc2)C(C(=O)OCc2ccccc2)=C1C)C(C(=O)NCCCC)c1ccc(OCC(=O)O)c(C(=O)O)c1 (configuration not stated) | -13% | -2% | . | -10% | .
CC1(C)CNC(=O)c2sc(NC(=O)c3ccccc3)nc2C1 | ? | -4% | . | . | .
Cn1c(=O)n(CCc2ccccc2)c(=O)c2c1nc1n2CCCN1CCc1ccccc1 | 11µM* | 42%[38.3 µM] | ? | -11% | 1
CCOc1ccc(C(=O)N/N=C/c2cc(Cl)ccc2[N+](=O)[O-])cc1 | -10% | 2% | 7 | 22µM* | .
Cn1cccc1C(=O)OCC(=O)Nc1cc(C(C)(C)C)nn1-c1ccccc1 | 8% | -6%[38.3 µM] | 33 | -4% | 8
COc1cc(CC(=O)OCn2nnc3ccccc3c2=O)cc(OC)c1OC | 7% | -2% | . | . | .
CCCCn1c(O)c(/C=C/C=C/C=Nc2ccccc2)sc1=S | 18µM* | 1% | . | . | .
COc1ccccc1/C=C1\S/C(=N/NC(=O)c2cccc(Br)c2)NC1=O | -7% | -6%[38.3 µM] | ? | 11µM* | 3
CCc1ccc(C(=O)CSc2nc3cc(S(=O)(=O)N4CCOCC4)ccc3n2CC)cc1 | 28µM* | 23% | ? | -23% | 14
